PubChem BioAssay (Tox21)
Several values for one entry are separate records, joined by “and”; a condition that tells them apart may be missing. Equal values may be shown once. Values without a mark were called inactive. Records with an inconclusive call do not appear. Where a call stands in place of a potency, no number is given. Activity calls are given as the source filed them. Unless noted, the call rests on the fitted dose curve; in most records, active means well fitted curve in the direction sought with a large enough effect in the repeat runs; inconclusive means weak or mixed curves; inactive means no such curve, though single readings can be large; an effect the other way counts as inactive or inconclusive.

How the values were obtained:
[1] = qHTS assay to identify small molecule agonists of the estrogen receptor alpha (ER-alpha) signaling pathway in the presence of an antagonist - cell viability counter screen (AID 1259386); further: series mostly up to about 92 µM; nearly all actives have a fitted effect of over 30% in size
Outline: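 Compounds tested at 15 concentrations for 22 h at 37C alongside 10.0nM (final) ICI-182,780 antagonist, in VM7Luc4E2 cells grown in phenol red-free, charcoal-stripped medium. Viability read by CellTiter-Fluor fluorescence after 1 h reagent incubation.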

[2] = biological target: Progesterone receptor (Homo sapiens) (UniProt P06401); experiment: qHTS assay to identify small molecule antagonists of the progesterone receptor (PR) signaling pathway (AID 1346795; active means well fitted inhibition curve with a large enough effect in the signal ratio in the repeat runs, not every such curve was filed as active; the % refers to the signal ratio; further: potency means the concentration at half of the fitted maximal effect)
Outline: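 Inhibition of R5020-induced (1 nM final) beta-lactamase reporter signal in PR-UAS-bla HEK293T cells was scored by FRET fluorescence after overnight (16 hr) compound treatment.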

[3] = qHTS assay to identify small molecule antagonists of the progesterone receptor (PR) signaling pathway - cell viability counter screen (AID 1346798); further: series mostly up to about 92 µM; nearly all actives have a fitted effect of over 50% in size
Outline: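 ATP content as viability readout: CellTiter-Glo luminescence, 30 min room temperature, in PR-UAS-bla HEK293T cells after 16 hr compound/R5020 treatment at 37C and 5% CO2.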

[4] = qHTS assay to identify small molecule agonists of the progesterone receptor (PR) signaling pathway - cell viability counter screen (AID 1346799; calls by dose curve; further: nearly all actives have a fitted effect of over 45% in size)
Outline: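 Cytotoxicity in PR-bla HEK293T cells: 16 h compound, 37C; CellTiter-Glo added post-FRET read; luminescence after 30 min RT.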

[5] = qHTS assay to identify small molecule antagonists of the TGF-beta/Smad signaling pathway - cell viability counter screen (AID 1346824); further: nearly all actives have a fitted effect of over 50% in size
Outline: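 SBE-bla HEK 293T cells, incubated overnight, then compound plus 0.25 ng/mL TGF-beta1 (stock added) for 5 hr at 37 C. Viability was read in the same wells by CellTiter-Glo luminescence after 30 min at room temperature.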

[6] = qHTS assay to identify small molecule agonists of the TGF-beta/Smad signaling pathway - cell viability counter screen (AID 1346829); further: top concentration of the series differs between compounds; nearly all actives have a fitted effect of over 45% in size
Outline: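 HEK 293T SBE-bla line, 5 hr compound exposure at 37 C, multiplexed CellTiter-Glo viability read by luminescence.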

[7] = qHTS assay to identify small molecule agonists of the TGF-beta/Smad signaling pathway (AID 1346859; active means well fitted activation curve with a large enough effect in the signal ratio in the repeat runs, not every such curve was filed as active; the % refers to the signal ratio; further: series mostly up to about 77 µM)
Outline: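 Stable Smad binding element-beta-lactamase HEK 293T cells; 5 hr compound exposure at 37 C under 5% CO2; 2 hr room-temperature substrate step; fluorescence excited at 405 nm, collected at 460 nm and 530 nm.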

[8] = biological target: Thyrotropin-releasing hormone receptor (Homo sapiens) (UniProt P34981); experiment: qHTS assay to identify small molecule antagonists of the thyrotropin-releasing hormone receptor (TRHR) signaling pathway (AID 1346877; active means well fitted inhibition curve with a large enough effect in the repeat runs, not every such curve was filed as active; further: series mostly up to about 51 µM)
Outline: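 Antagonist mode: after a 5 min room-temperature compound exposure, cells were stimulated with 1 nM (final) TRH. Dye-loaded TRHR-HEK293 cells were used, and calcium-dependent fluorescence was followed for 3 min, with 15-point titrations run in triplicate.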

[9] = biological target: Thyrotropin-releasing hormone receptor (Homo sapiens) (UniProt P34981); experiment: qHTS assay to identify small molecule agonists of the thyrotropin-releasing hormone receptor (TRHR) signaling pathway (AID 1346891; calls by dose curve;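 further: HEK293 cells expressing TRHR with calcium dye readout; series mostly up to about 58 µM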)
Outline: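 In 1536-format, 1500 TRHR-Hek293 cells per well grew 18 h, took up calcium dye for 2 h at 37 °C, received compound, and were read kinetically; 15-point titrations, triplicates.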

[10] = Human pregnane X receptor (PXR) small molecule agonists, qHTS cell viability counter screen (AID 1346977); further: nearly all actives have a fitted effect of over 50% in size
Outline: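 Readout is CellTiter-Fluor fluorescence from PXR-Luc HepG2 cells. Plated cells rested 5hr, then were treated with compounds for 24hr at 37C and 5% CO2, with reagent present during the last hour.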

[11] = Caspase-3/7 induction in HepG2 cells by small molecules, qHTS assay (AID 1346978); further: nearly all actives have a fitted effect of over 15% in size
Outline: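 Wild-type HepG2 cells, 2,000/well, settled 5 hr at 37 C and 5% CO2, then compound-treated for 17 hr; caspase-3/7 activity read by luminescent Caspase-Glo 3/7 after 30 min at room temperature.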

[12] = Caspase-3/7 induction in CHO-K1 cells by small molecules, qHTS cell viability counter screen (AID 1346979); further: nearly all actives have a fitted effect of over 35% in size; further: potency means the concentration at half of the fitted maximal effect
Outline: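 To flag cytotoxic compounds, treated CHO-K1 wild-type cells were given CellTiter-Fluor at 16hr and read fluorescently after 1hr at 37C; the caspase-3/7 luminescence was measured in these same wells.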

[13] = Caspase-3/7 induction in CHO-K1 cells by small molecules, qHTS assay (AID 1346980); further: nearly all actives have a fitted effect of over 15% in size
Outline: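 Wild-type CHO-K1 cells exposed to compounds for 17hr at 37 C, 5% CO2. Caspase-3/7 activity then measured by Caspase-Glo 3/7 luminescence after 30min at room temperature.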

[14] = Caspase-3/7 induction in HepG2 cells by small molecules, qHTS cell viability counter screen (AID 1346981); further: series mostly up to about 92 µM; nearly all actives have a fitted effect of over 30% in size
Outline: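 CellTiter-Fluor fluorescence measured viability in the same wells used for Caspase-Glo 3/7. HepG2 (wild type) at 2,000 cells/well were pre-incubated 5 hr, dosed, and given reagent at 16 hr, with 1 hr further at 37C.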

[15] = biological target: Nuclear receptor subfamily 1 group I member 2 (Homo sapiens) (UniProt O75469); experiment: Human pregnane X receptor (PXR) small molecule agonists, qHTS assay (AID 1346982); further: nearly all actives have a fitted effect of over 35% in size; further: potency means the concentration at half of the fitted maximal effect
Outline: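 Agonist mode: luminescence from ONE-Glo after 24 h compound exposure at 37C in HepG2 cells carrying hPXR-responsive CYP3A4 luciferase, plated in charcoal-stripped serum medium 5 h beforehand.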

[16] = biological target: Nuclear receptor subfamily 1 group I member 2 (Rattus norvegicus) (UniProt Q9R1A7); experiment: Rat pregnane X receptor (rPXR) activation by small molecules, qHTS assay (AID 1346983); conditions: rPXR luciferase reporter cells, One-Glo luminescence, 24 h; hits give high values; further: nearly all actives have a fitted effect of over 20% in size
Outline: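 Cell-based rPXR activation assay: rPXR cells, 2,000 per well, rested 5hr at 37 C, then exposed to compounds in DMSO for 24 hr at 37 C. Luciferase activity read by One-Glo luminescence after 30 min at room temperature.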

[17] = biological target: Nuclear receptor subfamily 1 group I member 2 (Homo sapiens) (UniProt O75469); experiment: CYP3A4 induction through human pregnane X receptor (PXR) by small molecules, qHTS assay (AID 1346984); further: nearly all actives have a fitted effect of over 40% in size; further: potency means the concentration at half of the fitted maximal effect
Outline: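 Read-out is luminescence after One-Glo addition, following a 3 hr, 37C incubation with Luciferin-IPA CYP3A4 substrate (3uM final). Before that, compounds were on DPX-2 cells (HepG2 co-transfected with PXR element plus CYP3A4-promoter luciferase) for 24 hr at 37C.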

[18] = biological target: Nuclear receptor subfamily 1 group I member 2 (Homo sapiens) (UniProt O75469); experiment: Human pregnane X receptor (PXR) activation by small molecules, qHTS assay (AID 1346985); further: nearly all actives have a fitted effect of over 40% in size; further: potency means the concentration at half of the fitted maximal effect
Outline: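 DPX-2 cells (HepG2 co-transfected with a PXR response element and a CYP3A4-promoter luciferase construct) were seeded at 2,000 per well, rested 5 hr at 37C, then exposed to DMSO-dissolved compounds for 24 hr. Activation was read as luciferase luminescence.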

[19] = biological target: Progesterone receptor (Homo sapiens) (UniProt P06401); experiment: qHTS assay to identify small molecule agonists of the progesterone receptor (PR) signaling pathway (AID 1346784; calls by dose curve; further: nearly all actives have a fitted effect of over 30% in size)
Outline: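 Using charcoal-stripped serum (2%) to limit endogenous steroids, PR-UAS-bla HEK 293T cells received compounds for 16 hr at 37C after 6 hr plating; beta-lactamase FRET fluorescence was recorded following 2 hr substrate loading at room temperature.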

Progesterone receptor (Homo sapiens), sequence (P06401 whole entry, looked up): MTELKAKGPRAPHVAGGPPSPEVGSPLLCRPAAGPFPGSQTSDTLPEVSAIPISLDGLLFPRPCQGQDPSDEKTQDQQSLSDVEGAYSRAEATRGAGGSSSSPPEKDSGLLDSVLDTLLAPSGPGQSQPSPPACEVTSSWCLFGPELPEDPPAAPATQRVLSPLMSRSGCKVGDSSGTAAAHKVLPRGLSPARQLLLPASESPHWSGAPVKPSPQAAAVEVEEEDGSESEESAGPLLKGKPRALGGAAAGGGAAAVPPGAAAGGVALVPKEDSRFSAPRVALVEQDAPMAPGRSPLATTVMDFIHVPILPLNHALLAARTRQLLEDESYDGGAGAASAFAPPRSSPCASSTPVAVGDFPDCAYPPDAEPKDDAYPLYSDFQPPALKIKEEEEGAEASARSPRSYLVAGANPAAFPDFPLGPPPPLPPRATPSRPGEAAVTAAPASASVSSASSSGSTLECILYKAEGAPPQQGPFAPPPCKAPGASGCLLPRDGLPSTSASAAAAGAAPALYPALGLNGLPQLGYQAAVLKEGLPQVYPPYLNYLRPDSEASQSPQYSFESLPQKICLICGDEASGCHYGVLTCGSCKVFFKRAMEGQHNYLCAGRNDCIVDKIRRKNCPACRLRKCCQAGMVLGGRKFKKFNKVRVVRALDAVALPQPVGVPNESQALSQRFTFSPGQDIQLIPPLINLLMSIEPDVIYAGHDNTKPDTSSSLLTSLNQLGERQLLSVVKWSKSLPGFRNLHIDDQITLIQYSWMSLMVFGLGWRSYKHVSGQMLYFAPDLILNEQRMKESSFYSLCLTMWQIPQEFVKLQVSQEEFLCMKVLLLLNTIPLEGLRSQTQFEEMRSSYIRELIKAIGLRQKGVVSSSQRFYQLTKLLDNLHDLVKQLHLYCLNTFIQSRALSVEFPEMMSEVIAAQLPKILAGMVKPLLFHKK
Nuclear receptor subfamily 1 group I member 2 (Homo sapiens), sequence (O75469 whole entry, looked up): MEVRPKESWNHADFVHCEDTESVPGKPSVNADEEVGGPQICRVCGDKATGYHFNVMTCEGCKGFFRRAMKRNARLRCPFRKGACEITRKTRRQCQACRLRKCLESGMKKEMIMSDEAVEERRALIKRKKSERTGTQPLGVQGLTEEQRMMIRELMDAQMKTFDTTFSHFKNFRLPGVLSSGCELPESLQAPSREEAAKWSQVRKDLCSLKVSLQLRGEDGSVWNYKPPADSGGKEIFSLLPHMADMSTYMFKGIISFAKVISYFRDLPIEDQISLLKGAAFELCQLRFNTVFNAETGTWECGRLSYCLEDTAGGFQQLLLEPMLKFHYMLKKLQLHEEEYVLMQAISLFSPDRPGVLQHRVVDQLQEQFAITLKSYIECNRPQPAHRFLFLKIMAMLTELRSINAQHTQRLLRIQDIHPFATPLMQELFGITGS
Thyrotropin-releasing hormone receptor (Homo sapiens), sequence (P34981 whole entry, looked up): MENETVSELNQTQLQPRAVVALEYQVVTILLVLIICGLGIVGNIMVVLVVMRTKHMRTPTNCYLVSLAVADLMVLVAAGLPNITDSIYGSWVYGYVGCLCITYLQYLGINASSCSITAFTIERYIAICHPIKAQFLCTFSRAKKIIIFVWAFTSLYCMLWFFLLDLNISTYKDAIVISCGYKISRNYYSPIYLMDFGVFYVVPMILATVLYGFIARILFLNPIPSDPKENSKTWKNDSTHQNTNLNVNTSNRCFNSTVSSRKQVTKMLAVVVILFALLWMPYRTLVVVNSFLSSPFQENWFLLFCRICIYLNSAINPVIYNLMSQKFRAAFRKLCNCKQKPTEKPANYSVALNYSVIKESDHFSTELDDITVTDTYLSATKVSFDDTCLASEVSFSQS
Nuclear receptor subfamily 1 group I member 2 (Rattus norvegicus), sequence (Q9R1A7 whole entry, looked up): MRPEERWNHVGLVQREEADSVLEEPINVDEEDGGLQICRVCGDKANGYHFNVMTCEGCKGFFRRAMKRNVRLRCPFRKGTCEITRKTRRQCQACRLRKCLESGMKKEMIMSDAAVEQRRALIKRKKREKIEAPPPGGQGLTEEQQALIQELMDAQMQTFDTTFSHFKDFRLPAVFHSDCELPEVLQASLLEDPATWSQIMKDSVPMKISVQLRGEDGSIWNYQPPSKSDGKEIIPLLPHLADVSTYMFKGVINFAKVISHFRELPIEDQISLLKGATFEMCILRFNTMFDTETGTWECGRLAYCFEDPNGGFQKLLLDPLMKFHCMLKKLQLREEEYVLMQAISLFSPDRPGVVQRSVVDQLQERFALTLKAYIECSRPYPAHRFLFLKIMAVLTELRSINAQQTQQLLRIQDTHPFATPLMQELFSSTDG

Row | Compound | Potency [1] | Potency [2] | Potency [3] | Potency [4] | Potency [5] | outcome [6] | outcome [7] | outcome [8] | outcome [9] | Potency [10] | Potency [11] | Potency [12] | outcome [13] | Potency [14] | Potency [15] | max activation [16] | Potency [17] | Potency [18] | Potency [19]
1 | N=C(N)c1ccc2cc(OC(=O)c3ccc(N=C(N)N)cc3)ccc2c1 | inactive | inactive | inactive | inactive | inactive | inactive | inactive | inactive | inactive | inactive | inactive | inactive | inactive | inactive | inactive | -2.79% | inactive | inactive | 
2 | O=c1cc(-c2ccccc2)oc2ccccc12 | inactive | 61.1 µM (active) |  |  | inactive | inactive | inactive | inactive | inactive | inactive | inactive | 68.2 µM (active) | inactive | inactive | 54.5 µM (active) and 24.2 µM (active) |  |  |  | 
3 | O=C(CCCN1CCN(c2ccccn2)CC1)c1ccc(F)cc1 | inactive |  | inactive | inactive | inactive | inactive | inactive | inactive | inactive | inactive | inactive | inactive | inactive | inactive | 6.68 µM (active) | 0.0374% | 12.6 µM (active) | 10 µM (active) | inactive
4 | O=[N+]([O-])c1ccc(F)cc1F | inactive | inactive | inactive | inactive | inactive | inactive | inactive |  |  | inactive | inactive | inactive | inactive | inactive | inactive |  |  |  | 
5 | CCOC(=O)CCC(C)=O | inactive | inactive |  | inactive | inactive | inactive | inactive |  |  | inactive | inactive | inactive |  | inactive | inactive |  |  |  | inactive
